From PubChem BioAssay (NCATS) come the findings set out here.

Assay [1] in a line: qHTS of pediatric cancer cell lines to identify multiple opportunities for drug repurposing: Primary screen for BT-12 cells (AID 1347101). Note: nearly all actives have a fitted effect of over 25% in size. The procedure, abridged:
(§1)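 Cells (500-1,000/well) rested 5 h, then received compounds for 48 h; metabolically active cells were measured by CellTiter-Glo luminescence. Final concentrations spanned up to 46 µM (MIPE, 11-point) or 0.59 nM-46 µM (NPC, 8-point) in primary screens, 11-point in follow-ups.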

Assay [2] can be described thus: qHTS of pediatric cancer cell lines to identify multiple opportunities for drug repurposing: Primary screen for Rh18 cells (AID 1347102). Note: nearly all actives have a fitted effect of over 65% in size. The procedure, abridged:
(§2)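 Cells (500-1,000/well) in growth media were settled 5 h at 37 degrees C, then given compounds for 48 h. Viability was read as CellTiter-Glo luminescence. Primary runs used MIPE at 11 points (0.78 nM-46 µM) and NPC at 8 points (0.59 nM-46 µM); follow-ups used 11 points.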

Assay [3] can be described thus: qHTS of pediatric cancer cell lines to identify multiple opportunities for drug repurposing: Primary screen for OHS-50 cells (AID 1347103). Note: nearly all actives have a fitted effect of over 40% in size. The procedure, abridged: as §1
In general terms: Quantitative high-throughput screening tests each substance at several concentrations.

A short description of assay [4]: qHTS of pediatric cancer cell lines to identify multiple opportunities for drug repurposing: Primary screen for RD cells (AID 1347104). Note: nearly all actives have a fitted effect of over 55% in size. The procedure, abridged:
(§3)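 Following a 5-hour attachment period, cells at 500-1,000/well received compounds and were cultured for 48 hours. CellTiter-Glo was added and luminescence read to estimate viable, metabolically active cells.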

A short description of assay [5]: qHTS of pediatric cancer cell lines to identify multiple opportunities for drug repurposing: Primary screen for MG 63 (6-TG R) cells (AID 1347105). Note: nearly all actives have a fitted effect of over 50% in size. In short, it runs like this:
as §3

Assay [6] can be described thus: qHTS of pediatric cancer cell lines to identify multiple opportunities for drug repurposing: Primary screen for Rh41 cells (AID 1347108).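 For activity change, negative = cytotoxic: luminescence drop marks cytotoxic hits.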 Note: nearly all actives have a fitted effect of over 70% in size. The procedure, abridged:
as §3

Assay [7] is described as follows: qHTS of pediatric cancer cell lines to identify multiple opportunities for drug repurposing: Confirmatory screen for NB1643 cells (AID 1347109). Note: nearly all actives have a fitted effect of over 45% in size. The procedure, abridged:
as §2

Assay [8] in a line: qHTS of pediatric cancer cell lines to identify multiple opportunities for drug repurposing: Confirmatory screen for A673 cells (AID 1347110).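 Note: cells exposed to compound for 48 h before the viability read; nearly all actives have a fitted effect of over 65% in size.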 The procedure, abridged: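 Viability was read as ATP luminescence (CellTiter-Glo) after 48 h of compound exposure at 37 C in A673 cells seeded at 500-1,000/well. Titrations reached 46 uM final, with 11 points in the confirmatory screen. Concentration-response curves were fitted directly.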

Assay [9] is described as follows: qHTS of pediatric cancer cell lines to identify multiple opportunities for drug repurposing: Confirmatory screen for SK-N-MC cells (AID 1347111).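 Note: cells exposed to compound for 48 h before the readout; nearly all actives have a fitted effect of over 70% in size.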 In short, it runs like this: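 Metabolically active cells were quantified by ATP-dependent luminescence (CellTiter-Glo, 15 min at room temperature) following 48 h treatment. Cells had been plated at 500-1,000 per well and settled for 5 h beforehand.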

Assay [10] in a line: qHTS of pediatric cancer cell lines to identify multiple opportunities for drug repurposing: Confirmatory screen for LAN-5 cells (AID 1347113). Note: nearly all actives have a fitted effect of over 65% in size. The procedure, abridged:
as §2

Assay [11] can be described thus: qHTS of pediatric cancer cell lines to identify multiple opportunities for drug repurposing: Confirmatory screen for DAOY cells (AID 1347114). Note: nearly all actives have a fitted effect of over 65% in size. The procedure, abridged:
(§4)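 Viability measured as metabolically active cells via CellTiter-Glo luminescence following 48 hours of compound exposure, 11-point dilutions in confirmatory testing. 500-1,000 cells/well plated 5 hours before dosing; controls were DMSO and 2.3 µM bortezomib.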

The nature of assay [12]: qHTS of pediatric cancer cell lines to identify multiple opportunities for drug repurposing: Confirmatory screen for SJ-GBM2 cells (AID 1347116). Note: nearly all actives have a fitted effect of over 60% in size. The procedure, abridged:
as §4

Assay [13] is described as follows: qHTS of pediatric cancer cell lines to identify multiple opportunities for drug repurposing: Confirmatory screen for BT-37 cells (AID 1347117). Note: nearly all actives have a fitted effect of over 55% in size. The note with it: BT-37 pediatric cancer cells, viability; activity change, negative = cytotoxic: at 45.9 µM (top of the series). In short, it runs like this: as §2
A short description of assay [14]: qHTS of pediatric cancer cell lines to identify multiple opportunities for drug repurposing: Primary screen for control Hh wild type fibroblast cells (AID 1347106).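 For activity change, negative = cytotoxic: a drop in luminescence marks cytotoxicity and a rise apparent proliferation.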 Note: nearly all actives have a fitted effect of over 55% in size. The procedure, abridged:
as §2

The nature of assay [15]: qHTS of pediatric cancer cell lines to identify multiple opportunities for drug repurposing: Primary screen for Rh30 cells (AID 1347107). Note: nearly all actives have a fitted effect of over 75% in size. The procedure, abridged: as §2
Assay [16] in a line: qHTS of pediatric cancer cell lines to identify multiple opportunities for drug repurposing: Confirmatory screen for TC32 cells (AID 1347118). In short, it runs like this:
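Luminescent CellTiter-Glo read-out of metabolically active TC32 cells after 48 h compound exposure. Primary: MIPE 11-point, 0.78 nM–46 µM; NPC 8-point, 0.59 nM–46 µM. Confirmatory: 11-point dilutions.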

The nature of assay [17]: qHTS of pediatric cancer cell lines to identify multiple opportunities for drug repurposing: Confirmatory screen for control Hh wild type fibroblast cells (AID 1347121). Note: nearly all actives have a fitted effect of over 70% in size. The procedure, abridged: as §2
Assay [18] can be described thus: qHTS of pediatric cancer cell lines to identify multiple opportunities for drug repurposing: Confirmatory screen for BT-12 cells (AID 1347112). Note: nearly all actives have a fitted effect of over 55% in size. In short, it runs like this:
as §2

A short description of assay [19]: qHTS of pediatric cancer cell lines to identify multiple opportunities for drug repurposing: Confirmatory screen for MG 63 (6-TG R) cells (AID 1347119). Note: nearly all actives have a fitted effect of over 55% in size. In short, it runs like this: as §2
Assay [20] is described as follows: qHTS of pediatric cancer cell lines to identify multiple opportunities for drug repurposing: Confirmatory screen for NB-EBc1 cells (AID 1347115).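 Note: cells exposed to compound for 48 h before the viability read; nearly all actives have a fitted effect of over 45% in size.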 The procedure, abridged: as §2

Results filed as inconclusive are left out. Unmarked numbers belong to inactive results. Calls of active or inactive are those of the source. Calls come from the whole dose curve; as a rule, active = well fitted curve in the direction sought with a large enough effect; inconclusive = small, poorly fitted or top-dose-only effect, or another doubt; inactive = no such curve, though single readings can be large; an effect the other way counts as inactive or inconclusive.
Potency is the fitted concentration of half-maximal effect.

On to `C=CC(=O)N1CCc2ccc(-n3c(=O)ccc4cnc5ccc(-c6cnn(C)c6)cc5c43)cc21`, for which the Potency was 6.11 µM (active) in assay [1]; 8.33 µM (active) in assay [2]; 8.63 µM (active) in assay [3]; 4.69 µM (active) in assay [4]; 2.96 µM (active) in [5]; 3.72 µM (active) in assay [6]. Besides, the Potency in assay [7] was 2.93 µM (active); in [8] it was 14.7 µM (active); in assay [9] it was 5.22 µM (active); in assay [10], 2.93 µM (active); in assay [11], 9.27 µM (active); in assay [12], 9.27 µM (active). Further, in assay [13], the Potency was 4.65 µM (active).

For `C[C@H]1COc2c(N3CCN(C)CC3)c(F)cc3c(=O)c(C(=O)O)cn1c23`, the Potency entry in assay [1], in [2], in [3], in [4], in [14] and in assay [15] was “inactive” throughout. Moreover, the Potency entry in assay [6] was “inactive”.

On to `CCN(CC)CCCCNc1ncc2c(n1)N(C)C(=O)N(c1c(Cl)c(OC)cc(OC)c1Cl)C2`, for which the Potency in [1] was 17.2 µM (active); in assay [2] it was 11.8 µM (active); in [3] it was 19.3 µM (active); in assay [4], 18.7 µM (active); in assay [6], 18.7 µM (active). Besides, the Potency entry in assay [5] is “inactive”.

As to `O=C(O)C[C@H](O)C[C@H](O)C=Cc1c(C2CC2)nc2ccccc2c1-c1ccc(F)cc1`, the Potency was 0.273 µM (active) in [1]; 4.69 µM (active) in assay [2]; 3.06 µM (active) in [3]; 18.7 µM (active) in assay [4]; 1.48 µM (active) in assay [5]; 4.69 µM (active) in assay [6]. Also, the Potency in assay [8] was 2.33 µM (active); in assay [11] it was 1.47 µM (active); in assay [16] it was 2.93 µM (active). In assay [17], the Potency result is “inactive”.

Turning to `C[C@@H](Oc1ccc2[nH]nc(C=Cc3cnn(CCO)c3)c2c1)c1c(Cl)cncc1Cl`, the Potency in assay [1] was 17.2 µM (active); in [2], 5.9 µM (active); in [3] it was 7.69 µM (active); in assay [4], 18.7 µM (active); in assay [5] it was 18.7 µM (active); in assay [6], 14.8 µM (active). Further, the Potency in [7] was 0.657 µM (active); in assay [8] it was 1.31 µM (active); in [18], 23.3 µM (active); in assay [10], 0.827 µM (active); in assay [11], 18.5 µM (active); in assay [12], 18.5 µM (active). In addition, the Potency was 18.5 µM (active) in [13], 0.737 µM (active) in assay [19] and 13.1 µM (active) in assay [17].

In the case of `CC[C@H](CC[C@@H](C)[C@H]1CC[C@H]2[C@@H]3CC=C4C[C@@H](O)CC[C@]4(C)[C@@H]3CC[C@]12C)C(C)C`, the Potency result in [1], in assay [2], in [3], in assay [4], in assay [14] and in assay [15] was “inactive” in each case.

Take `COc1cc(CCc2cc(NC(=O)c3ccc(N4C[C@@H](C)N[C@@H](C)C4)cc3)n[nH]2)cc(OC)c1`: the Potency in [1] was 27.3 µM (active); in [2], 5.9 µM (active); in assay [3], 5.44 µM (active); in assay [4], 16.6 µM (active); in [14], 33.2 µM (active); in [15], 18.7 µM (active). The Potency in assay [6] is 5.9 µM (active).

As to `C=CCNC1=C2C[C@@H](C)C[C@H](OC)[C@@H](O)[C@@H](C)C=C(C)[C@H](OC(N)=O)[C@@H](OC)C=CC=C(C)C(=O)NC(=CC1=O)C2=O`, the Potency was 19.3 µM (active) in assay [1]; 0.833 µM (active) in assay [2]; 1.22 µM (active) in assay [3]; 0.235 µM (active) in assay [4]; 23.5 µM (active) in [5]; 13.2 µM (active) in assay [15]. The Potency in assay [6] is 3.72 µM (active); in assay [7], 1.17 µM (active); in [9], 2.33 µM (active); in assay [10], 4.65 µM (active); in assay [11], 4.65 µM (active); in assay [12], 0.165 µM (active). The Potency in [13] is 0.0928 µM (active); in assay [16], 0.522 µM (active); in assay [19] it was 2.61 µM (active). Besides, the Potency result in assay [18] is “inactive”.

`COc1cc(O)c2c(c1)C1OC1C[C@H](O)[C@H](O)C(=O)C=CC[C@H](C)OC2=O` (stereo not given in full): the Potency was 13.7 µM (active) in assay [1]; 16.6 µM (active) in assay [2]; 19.3 µM (active) in assay [3]; 2.35 µM (active) in assay [4]; 18.7 µM (active) in assay [5]; 11.8 µM (active) in assay [6]. Moreover, the Potency in [7] is 4.65 µM (active); in assay [8], 11.7 µM (active); in [18] it was 16.5 µM (active); in assay [10] it was 7.37 µM (active); in assay [11], 16.5 µM (active); in assay [20] it was 5.85 µM (active). Moreover, the Potency in assay [12] was 5.85 µM (active); in [13], 14.7 µM (active); in [19], 5.85 µM (active).

As for `O=C(NC1CC1)c1cccc(-c2ccc3c(NC(=O)C4CC4)n[nH]c3c2)c1`, the Potency was 3.85 µM (active) in [1]; 2.96 µM (active) in assay [2]; 3.85 µM (active) in assay [3]; 0.935 µM (active) in assay [4]; 1.48 µM (active) in assay [5]; 2.96 µM (active) in [6]. Besides, the Potency was 4.14 µM (active) in [8], 9.27 µM (active) in assay [11], 5.85 µM (active) in [16] and 11.7 µM (active) in [19]. Also, the Potency entry in assay [15], in assay [10] and in [17] was “inactive” in each case.

In the case of `c1cc(N[C@@H]2CCNC2)nc(-c2cnc3ccc(-c4cn[nH]c4)cn23)c1`, the Potency was 17.2 µM (active) in [1]; 20.9 µM (active) in [2]; 19.3 µM (active) in assay [3]; 16.6 µM (active) in assay [4]; 23.5 µM (active) in assay [14]; 16.6 µM (active) in [6]. In assay [15], the Potency entry is “inactive”.

`C[C@]12C=CC(=O)N[C@@H]1CC[C@H]1[C@H]3CC[C@@H](C(=O)Nc4cc(C(F)(F)F)ccc4C(F)(F)F)[C@@]3(C)CC[C@@H]12`: the Potency entry in assay [1], in assay [2], in assay [4], in [5], in assay [14] and in [15] was “inactive” in each case.

For the compound `O=C1CSC(=O)N1C(CCc1ccncc1)COc1ccc(-c2cccc([N+](=O)[O-])c2)cc1` (stereo not given), the figures for the Potency in assay [1] and in assay [3] were 6.85 µM (active) and 4.85 µM (active), respectively. Moreover, the Potency entry in assay [2] and in assay [14] was “inactive” throughout.
